Measured values from publication PMC7819943, “Rice protein-binding microarrays: a tool to detect cis-acting elements near promoter regions in rice”.
Whole data set: some 68,000 sequences, median “fluorescence intensity (a.u.)” near 9,100, cut for the highest 2% near 16,000. This excerpt belongs to a sample that is enriched for the highest values.

What follows are sequences tested against OsWRKY34 (Oryza sativa, UniProt Q0JBA9 1-250) (assay: protein-binding microarray (RPBM); PBS, 2% BSA, 51.3 ng/ul salmon testes DNA, 50 uM zinc acetate, 200 nM TF, 25 C, 1 h; high values mean tight binding). Conditions: protein: recombinant; tags: N-terminal polyhistidine and DsRed monomer fusion (pET32a); label: CyDye5-dUTP incorporated in the synthesized complementary strand; 3' TTTTT single-stranded linker to array surface; dsDNA, one strand shown.
Chain of OsWRKY34 (Q0JBA9 entry or part of it): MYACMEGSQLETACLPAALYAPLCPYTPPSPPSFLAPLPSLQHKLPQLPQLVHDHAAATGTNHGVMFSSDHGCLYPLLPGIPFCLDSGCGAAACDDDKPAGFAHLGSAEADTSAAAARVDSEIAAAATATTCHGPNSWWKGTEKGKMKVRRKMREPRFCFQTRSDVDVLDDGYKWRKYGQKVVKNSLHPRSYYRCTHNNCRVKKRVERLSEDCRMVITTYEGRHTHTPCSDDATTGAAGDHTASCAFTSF
Summary of the method: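 In PBS with 2% BSA, salmon testes DNA and 50 µM zinc acetate, 200 nM protein was incubated on a custom Agilent array at 25 °C for 1 h and then washed off. The array had been made double-stranded by primer extension with Cy5-dUTP and blocked with 2% BSA. The proteins were transcription factors fused N-terminally to polyhistidine and DsRed, expressed in E. coli BL21-CodonPlus and purified on Ni–NTA. The binding signal is per-feature fluorescence intensity (arbitrary units) from an Axon 4000B scanner.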
With “AATATTCGACGCCGTTCACTTTTTTAAATATGTTTGACCACGGAGTCACCTAGTGCAG” the binding signal was 9820 fluorescence intensity (a.u.). For “TTCCCCACCACCACCAACCCAGACCGGCCGCGGCCTATATCGGAGTCACCTAGTGCAG”, the binding signal was 8270 fluorescence intensity (a.u.). “TCACCTGATCAAGTACGCGTTTTTGGCCCTCAAAAGTATTCGGAGTCACCTAGTGCAG” was tested, and the binding signal was 8120 fluorescence intensity (a.u.). “ATATTGTTGACTTTTTAGCACATGTTTAACCGTTCATCTTCGGAGTCACCTAGTGCAG” was tested, and the binding signal was 19600 fluorescence intensity (a.u.). With “AATGGTGCAATACAATTTCAAGCGTATCACTGTTGTTCCTCGGAGTCACCTAGTGCAG” the binding signal was 9720 fluorescence intensity (a.u.). In the case of “CCGTATTTGAATATATGACGCCGTTGACTTTTTAACTAATCGGAGTCACCTAGTGCAG”, the binding signal is reported as 17900 fluorescence intensity (a.u.). For “GCGGGGTGCGAGTGGATGGGTGGGCGTAGCGCGTGTCGTGCGGAGTCACCTAGTGCAG”, the binding signal was 10400 fluorescence intensity (a.u.). For “TCCTATGCCTGCAGCCTGTATCAAAAAATTTTCACAATGTCGGAGTCACCTAGTGCAG”, the binding signal was 8480 fluorescence intensity (a.u.). “GATACTCCCTCCATCCATAAATATTTGATGCCGTTGACTTCGGAGTCACCTAGTGCAG” was tested, and the binding signal was 12300 fluorescence intensity (a.u.). For “TATTTTATCTCACTGGCTATTTCCTATGATTATTTATTTCCGGAGTCACCTAGTGCAG”, the binding signal was 11400 fluorescence intensity (a.u.). In the case of “GTCATCTTTGTTTGAGTCGGTTTTTAATTTTGTTTGCTTTCGGAGTCACCTAGTGCAG”, the binding signal is reported as 17700 fluorescence intensity (a.u.). For “GTATTATTGTCCCTTACATTGCTAACTCAATGTTGTATTACGGAGTCACCTAGTGCAG”, the binding signal was 8130 fluorescence intensity (a.u.). With “TGTAAGTCATTCCACCATTTCCCACATTCATATTGATGCCCGGAGTCACCTAGTGCAG” the binding signal was 8890 fluorescence intensity (a.u.). In the case of “GGTGGTTCTTGCTTCACACAATCTGGCGCGCTTCAGAACACGGAGTCACCTAGTGCAG”, the binding signal is reported as 13300 fluorescence intensity (a.u.). With “GCAAGTACTTGGTGGTATATGTTGTTTGGAATAAAAAGGTCGGAGTCACCTAGTGCAG” the binding signal was 8320 fluorescence intensity (a.u.). With “ATATTACTGGTGTTTACTTGCTTTTCTTTTTTTAAAAAAACGGAGTCACCTAGTGCAG” the binding signal was 9160 fluorescence intensity (a.u.). In the case of “GTCGTGGGCGGGAGGTGGTGGTGGTGGTGCTGCTGCATTGCGGAGTCACCTAGTGCAG”, the binding signal is reported as 11600 fluorescence intensity (a.u.). With “CAGTTGGCCTGTTTGTTTGTTGGTTGTGATTAATCTGTGACGGAGTCACCTAGTGCAG” the binding signal was 18800 fluorescence intensity (a.u.). “ACTACAGTCCCTCGCCATGCATGCGCCGTCAGATGTCCAACGGAGTCACCTAGTGCAG” was tested, and the binding signal was 11500 fluorescence intensity (a.u.). For “CATAGTCGTCTTCCTCGATCAATCCGCTCCGCTCCGTCTTCGGAGTCACCTAGTGCAG”, the binding signal was 8440 fluorescence intensity (a.u.). “ATTGCATCGCCCATTTCGCTCATGGATCAGTAGGTAGCCACGGAGTCACCTAGTGCAG” was tested, and the binding signal was 8190 fluorescence intensity (a.u.). In the case of “TCCCTAAATATTTGACGCCATTGACTTTTTTAAACATGTTCGGAGTCACCTAGTGCAG”, the binding signal is reported as 11200 fluorescence intensity (a.u.). With “CTTAGTTCTCCGCGCTATTCACTTCTGCGCCGTCGCTTTTCGGAGTCACCTAGTGCAG” the binding signal was 8640 fluorescence intensity (a.u.). “GTCCAAGTTTGCCTTTCTCACTGGGGAGCGGGTGGGCTGTCGGAGTCACCTAGTGCAG” was tested, and the binding signal was 21000 fluorescence intensity (a.u.). For “TAGATGAAATGGGTTGGGTTGATTTGGGTTGAAATATGATCGGAGTCACCTAGTGCAG”, the binding signal was 21800 fluorescence intensity (a.u.). For “AGTTTCGAAATATTTGACGCCGTTGACTTTTTATCAAATGCGGAGTCACCTAGTGCAG”, the binding signal was 28300 fluorescence intensity (a.u.). “TCGCTGCTCTGCCCTTTTCCCTTTTTTTTTCTTTCTTCATCGGAGTCACCTAGTGCAG” was tested, and the binding signal was 10200 fluorescence intensity (a.u.). “ATACACATGCACATTTAGTTCCTCCCGGTAAGTTCGTCGTCGGAGTCACCTAGTGCAG” was tested, and the binding signal was 8260 fluorescence intensity (a.u.). “TTTTTATACTGTTGGTACATATTCAAATTTGTCAAACATTCGGAGTCACCTAGTGCAG” was tested, and the binding signal was 8960 fluorescence intensity (a.u.). “TACTTGCACTTTACTATATTCTTGCTGTTACGCACCACATCGGAGTCACCTAGTGCAG” was tested, and the binding signal was 14600 fluorescence intensity (a.u.). “GCCTGGTTTTATAAGTTGTGGGATGGGTTATATCTAGTATCGGAGTCACCTAGTGCAG” was tested, and the binding signal was 28800 fluorescence intensity (a.u.). With “GAGATGGATGTGTGGTGATGGCCTAGGATGTGGGATGGATCGGAGTCACCTAGTGCAG” the binding signal was 8160 fluorescence intensity (a.u.). “CGTACTATAATTTTGTCATTCCTGTTGAAATTTTATAATTCGGAGTCACCTAGTGCAG” was tested, and the binding signal was 9340 fluorescence intensity (a.u.). For “CCTGATCGGATTTGGTTGGCTGGTGCTCTAGATGATGTACCGGAGTCACCTAGTGCAG”, the binding signal was 8170 fluorescence intensity (a.u.). With “ATCTATCACCATCTCTCCTTGATCTTGTGCACCTTACAAACGGAGTCACCTAGTGCAG” the binding signal was 16800 fluorescence intensity (a.u.). In the case of “CCACTTGTACATATACAACTTGTTTTGTGGGGAGGGGTGTCGGAGTCACCTAGTGCAG”, the binding signal is reported as 12700 fluorescence intensity (a.u.). For “GTTATGGGTTTGATTTTTTTTCGTTTAGAAAGTTATGGGTCGGAGTCACCTAGTGCAG”, the binding signal was 9220 fluorescence intensity (a.u.). For “GCGTGTGTTGTGAGATGTATTATGTTGTGCTTTGTATTTTCGGAGTCACCTAGTGCAG”, the binding signal was 14900 fluorescence intensity (a.u.). With “GGTTATGGGCGGGTTGAGCAATGTTTTTCATGATTAGTCTCGGAGTCACCTAGTGCAG” the binding signal was 18600 fluorescence intensity (a.u.). With “AGCACATATTTGACCGTTCGTCTTATTCAAAAACTTTTATCGGAGTCACCTAGTGCAG” the binding signal was 8540 fluorescence intensity (a.u.). With “TAAAGTCAAACTGTTTTTTTAAGTTTGACCAAGCTTTTGACGGAGTCACCTAGTGCAG” the binding signal was 10400 fluorescence intensity (a.u.). With “ATGTTGATATTGTGGTTGGTTGTGGGCATGTTACATTTTCCGGAGTCACCTAGTGCAG” the binding signal was 11500 fluorescence intensity (a.u.). With “CGCTTCGCTGACGGTTGTGTGTTGGTGGGTGCAGGGGTGCCGGAGTCACCTAGTGCAG” the binding signal was 12700 fluorescence intensity (a.u.). For “GAACAGCTCAGCTCACCGCATCCTTTGACTTTTTAACCAGCGGAGTCACCTAGTGCAG”, the binding signal was 18100 fluorescence intensity (a.u.). “GCGGTGGTGGACAGTCCCAGACTGACTTGTGGTGGGGACTCGGAGTCACCTAGTGCAG” was tested, and the binding signal was 9560 fluorescence intensity (a.u.). For “ATATACACATTCTCCCATTGCTATATTATCTGTATTCTGACGGAGTCACCTAGTGCAG”, the binding signal was 13400 fluorescence intensity (a.u.). For “GACGTATCATAGTCTCTGTTTAGATTTCTAGTACTATGATCGGAGTCACCTAGTGCAG”, the binding signal was 9340 fluorescence intensity (a.u.). With “AGTCCGACTTTTCCTTTTTTTTTTCCGTGTTTTCCGTTTCCGGAGTCACCTAGTGCAG” the binding signal was 14800 fluorescence intensity (a.u.). For “TTACCATGGTGCATTTACGGCTGTGATCGCTTTGTTGTACCGGAGTCACCTAGTGCAG”, the binding signal was 9370 fluorescence intensity (a.u.). With “ACGGCATCAAATCTCTGTTTGTACATGTGCCCCTGTTCTTCGGAGTCACCTAGTGCAG” the binding signal was 9440 fluorescence intensity (a.u.). In the case of “TTTATTATTAGTCTAAGTTTAATACTTCTTATTAGTGTCACGGAGTCACCTAGTGCAG”, the binding signal is reported as 8180 fluorescence intensity (a.u.). In the case of “AAGAGGGTGGGTTGTTGGGGAGAGGGGAGGGAGGAGGATTCGGAGTCACCTAGTGCAG”, the binding signal is reported as 20100 fluorescence intensity (a.u.). For “GACACTGTTGACTTTTTAGCACATATTTGACCGTTCGTCTCGGAGTCACCTAGTGCAG”, the binding signal was 21300 fluorescence intensity (a.u.). With “CTCATAATAGATTTACTTTTAATGCCGTTGTTTTGTTTTACGGAGTCACCTAGTGCAG” the binding signal was 9090 fluorescence intensity (a.u.). “GGGTAGGAGGAGGTAATTGAGAGGTAATTCCTCCTTTAATCGGAGTCACCTAGTGCAG” was tested, and the binding signal was 9220 fluorescence intensity (a.u.). In the case of “ATGCCCATTTTGTAGCGTCGATTCTTGTTTCTGCTTGATTCGGAGTCACCTAGTGCAG”, the binding signal is reported as 10300 fluorescence intensity (a.u.). For “TGATTGTGTTTGTAGACTTGGTTGGTATTGTTGAACGGATCGGAGTCACCTAGTGCAG”, the binding signal was 11800 fluorescence intensity (a.u.). “GCGTGTTTTTCTACCCGATCGACCTTCTGATTTTGGCTATCGGAGTCACCTAGTGCAG” was tested, and the binding signal was 11100 fluorescence intensity (a.u.). For “TTAGTAGTATATCGTCACCAATTATTGTAGTTAGCTCCACCGGAGTCACCTAGTGCAG”, the binding signal was 9580 fluorescence intensity (a.u.). With “GGCGCCGGCGCTAGCGCCCACGTCGGGGTTGGGGTTGGGGCGGAGTCACCTAGTGCAG” the binding signal was 16600 fluorescence intensity (a.u.).
